Data on 37 molecules can be found in PubChem BioAssay (NCATS).

Inconclusive results are not listed. The source made the active and inactive calls. Calls come from the whole dose curve; as a rule, active = well fitted inhibition curve with a large enough effect; inconclusive = small, poorly fitted or top-dose-only effect; inactive = no such curve, though single readings can be large or run the other way.

The nature of test [1]: qHTS Screen of the MIPE 4.0 Collection Against Ewings Sarcoma (TC71) (AID 1259253). Note: nearly all actives have a fitted effect of over 40% in size. The essentials:
(§1)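 Here, cells in 5% FBS RPMI were exposed for two days (48 h) to compound dilutions added four hours after plating. ATP-based CellTiter-Glo luminescence measured viability, normalized to vehicle and no-cell blanks.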
For orientation: qHTS replaces the single test concentration by a dilution series.

Test [2] is described as follows: qHTS Screen of the MIPE 4.0 Collection Against Ewings Sarcoma (EW8) (AID 1259255). Note: nearly all actives have a fitted effect of over 35% in size. The essentials: as §1
Potency is the fitted concentration of half-maximal effect.

Consider `COc1cc(Cl)cn2c(-c3cccc(NC4CNC4)n3)cnc12`, for which the Potency in test [1] is 23.5 µM (active). Besides, in test [2], the Potency result was “inactive”.

As for `COc1cc(F)c(C(C)C)cc1-c1ccc(C(F)(F)F)cc1CN1C(=O)O[C@H](c2cc(C(F)(F)F)cc(C(F)(F)F)c2)[C@@H]1C`, in test [1], the Potency is 16.6 µM (active). In addition, in test [2], the Potency result is “inactive”.

`O=S(=O)(NCCNCC=Cc1ccc(Br)cc1)c1cccc2cnccc12`: the Potency in test [1] was 2.64 µM (active).

Turning to `Oc1cc(O)cc(C=Cc2ccc(O)c(O)c2)c1`, the Potency in test [1] and in test [2] was 18.7 µM (active) each time.

Take `COC1CCC(C(=O)c2ccc3nc4c(cc3c2)CCCO4)CC1` (stereo not drawn): the Potency in test [1] is 16.6 µM (active).

For `OC[C@H]1O[C@@H](O[C@H]2[C@@H](O)[C@@](O)(CO)O[C@@H]2CO)[C@H](O)[C@@H](O)[C@@H]1O`, the Potency result in test [1] and in test [2] was “inactive” each time.

In the case of `CC(C)C[C@@H](C(=O)N[C@H](C(=O)OC1CCCC1)c1ccccc1)[C@H](O)C(=O)NO`, the Potency in test [1] and in test [2] was 18.7 µM (active) in each case.

`NC[C@H]1O[C@H](O[C@@H]2[C@@H](O)[C@@H](O[C@H]3O[C@H](CO)[C@@H](O)[C@H](N)[C@@H]3O)[C@H](N)C[C@@H]2N)[C@H](O)[C@@H](O)[C@H]1O`: the Potency result in test [1] and in test [2] was “inactive” in each case.

As for `C#C[C@]1(O)CC[C@H]2[C@H]3CCc4cc(OC)ccc4[C@H]3CC[C@@]21C`, the Potency in test [1] is 29.6 µM (active).

As to `Cc1ccccc1-n1c(Cn2nc(-c3cccc(O)c3)c3c(N)ncnc32)nc2cccc(C)c2c1=O`, the Potency was 9.35 µM (active) in test [1] and 16.6 µM (active) in test [2].

Regarding `Cc1cnc(-c2cc(N3CCN(C(=O)CCS(C)(=O)=O)CC3)ncc2Cl)c(C)c1`, the Potency entry in test [1] and in test [2] was “inactive” each time.

Regarding `CC(C)c1onc(-c2c(Cl)cccc2Cl)c1COc1ccc(C=Cc2cccc(C(=O)O)c2)c(Cl)c1`, the Potency in test [1] was 18.7 µM (active). For the same molecule, the Potency entry in test [2] was “inactive”.

As for `Nc1ccn([C@@H]2O[C@H](CO)[C@@H](O)[C@H]2O)c(=O)n1`, the Potency in test [1] was 0.0332 µM (active); in test [2], 0.0935 µM (active).

With `CN(C)CCN(Cc1ccc(Cl)cc1)c1ccccn1`, the Potency in test [1] is 20.9 µM (active).

For the molecule `COc1c(C)c2c(c(O)c1CC=C(C)CCC(=O)O)C(=O)OC2`, the values for the Potency in test [1] and in test [2] were 2.35 µM (active) and 1.48 µM (active), respectively.

For `CC1(C)[C@H]2CC[C@]3(C)[C@@H](C(=O)C=C4[C@@H]5C[C@@](C)(C(=O)O)CC[C@]5(C)CC[C@]43C)[C@@]2(C)CC[C@@H]1O`, the Potency entry in test [1] and in test [2] was “inactive” each time.

Take `O=C(O)C1=NC(C(=O)O)CC(C=CN2c3cc(O)c(OC4OC(CO)C(O)C(O)C4O)cc3CC2C(=O)O)=C1` (stereo not drawn): the Potency result in test [1] and in test [2] was “inactive” each time.

As for `Cc1cccc2c1CC[C@H](CN1CCC(c3c(Cl)cccc3Cl)CC1)C[C@@H]2O`, the Potency is 5.9 µM (active) in test [1] and 14.8 µM (active) in test [2].

On to `CCNC(=O)[C@H]1O[C@@H](n2cnc3c(N)nc(NCCc4ccc(CCC(=O)O)cc4)nc32)[C@H](O)[C@H]1O`, for which the Potency result in test [1] was “inactive”.

Regarding `CC=C1C2C=C(C)CC1(N)c1ccc(=O)[nH]c1C2` (stereo not drawn), the Potency in test [1] is 23.5 µM (active).

In the case of `Cc1[nH]c(C=C2C(=O)Nc3ccc(S(=O)(=O)N(C)c4cccc(Cl)c4)cc32)c(C)c1C(=O)N1CCN(C)CC1`, the Potency in test [1] and in test [2] was 26.4 µM (active) in each case.

Consider `CC[C@H](C=C[C@@H](C)[C@H]1CC[C@H]2[C@@H]3CC=C4C[C@@H](O)CC[C@]4(C)[C@@H]3CC[C@]12C)C(C)C`, for which the Potency entry in test [1] and in test [2] was “inactive” throughout.

With `C[C@@H](N)c1ccc(C(=O)Nc2ccnc3[nH]ccc23)cc1`, in test [1], the Potency is 16.6 µM (active).

For the molecule `CC(NCCc1ccc(O)cc1)C(O)c1ccc(O)cc1` (stereo not drawn), the Potency result in test [1] and in test [2] was “inactive” throughout.

In the case of `Cc1ccc(C2=Nc3ccc(Cl)cc3OC2)cc1`, the Potency in test [1] was 4.69 µM (active); in test [2] it was 16.6 µM (active).

Regarding `CN(C)CCOc1ccc(C(=C(CCCl)c2ccccc2)c2ccccc2)cc1`, the Potency in test [1] was 3.72 µM (active). Also, the Potency result in test [2] is “inactive”.

In the case of `CC(=O)OCC(=O)[C@@]1(O)CC[C@H]2[C@@H]3CCC4=CC(=O)C=C[C@]4(C)[C@@H]3[C@@H](O)C[C@@]21C`, the Potency in test [1] was 9.35 µM (active). The Potency result in test [2] is “inactive”.

Take `CC[C@H]1OC(=O)[C@H](C)[C@@H](O[C@H]2C[C@@](C)(OC)[C@@H](O)[C@H](C)O2)[C@H](C)[C@@H](O[C@@H]2O[C@H](C)C[C@H](N(C)C)[C@H]2O)[C@](C)(O)C[C@H](C)C(=NOCOCCOC)[C@H](C)[C@@H](O)[C@]1(C)O`: the Potency entry in test [1] and in test [2] was “inactive” in each case.

In the case of `CCNC(=O)Nc1ccc(Oc2ncnc(N)c2C=NOC)cc1Cl`, in test [1], the Potency result is “inactive”. Moreover, the Potency in test [2] was 8.33 µM (active).

With `C[C@@H]1CCO[C@H]2Cn3cc(C(=O)NCc4ccc(F)cc4F)c(=O)c(O)c3C(=O)N12`, the Potency in test [1] is 13.2 µM (active); in test [2] it was 20.9 µM (active).

On to `COc1ccc2cc1Oc1ccc(cc1)C[C@H]1c3cc(c(OC)cc3CCN1C)Oc1c(OC)c(OC)cc3c1[C@H](C2)N(C)CC3`, for which the Potency in test [1] was 20.9 µM (active).

`Cc1cc2nc3c(=O)[nH]c(=O)nc-3n(CC(O)C(O)C(O)CO)c2cc1C` (stereo not drawn): the Potency in test [1] is 26.4 µM (active). Also, the Potency result in test [2] is “inactive”.

With `CN[C@@H]1CN(c2ccc3c(=O)c(C(=O)O)cn(-c4nccs4)c3n2)C[C@@H]1OC`, the Potency in test [1] is 0.645 µM (active); in test [2], 0.323 µM (active).

For `c1cc(OCCN2CCCCC2)cc(-c2n[nH]c3ccc(-c4ncn[nH]4)cc23)c1`, in test [1], the Potency was 23.5 µM (active).

For `C[C@@H](O)[C@H]1C(=O)N2C(C(=O)OCOC(=O)C(C)(C)C)=C(SC3CN(C4=NCCS4)C3)[C@H](C)[C@H]12`, the Potency result in test [1] was “inactive”.

Consider `COc1ccc(CCN(C)CCCOc2ccc(S(=O)(=O)c3[nH]c4ccccc4c3C(C)C)cc2)cc1OC`, for which the Potency result in test [1] is “inactive”.

In the case of `CCC(C)SSc1ncc[nH]1` (stereo not drawn), the results for the Potency in test [1] and in test [2] were 26.4 µM (active) and 11.8 µM (active), respectively.
